Data from publication PMC7862700, “An all-to-all approach to the identification of sequence-specific readers for epigenetic DNA modifications on cytosine”.

What was measured:
Experiment in all cases: DAPPL (digital affinity profiling via proximity ligation, sequencing); 10 mM Tris-HCl pH 7.5, 50 mM NaCl, 1 mM DTT, 4% glycerol, room temperature, 30 min; GST-TFs on glutathione beads, 16-mer random dsDNA library, 0.1% formaldehyde crosslink after washing; high values mean tight binding
[1] = target: T1, FEV (Homo sapiens, UniProt Q99581 1-238); conditions: protein: recombinant; tags: N-terminal GST; dsDNA, one strand shown
T1 sequence: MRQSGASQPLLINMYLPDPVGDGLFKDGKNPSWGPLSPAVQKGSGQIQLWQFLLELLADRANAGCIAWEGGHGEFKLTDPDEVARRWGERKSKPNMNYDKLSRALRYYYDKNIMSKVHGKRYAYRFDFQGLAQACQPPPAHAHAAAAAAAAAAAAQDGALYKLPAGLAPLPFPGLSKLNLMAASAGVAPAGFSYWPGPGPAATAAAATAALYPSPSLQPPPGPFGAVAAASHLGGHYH
Summary of the method: (§1)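 Binding signal is each hexamer's read frequency for a factor divided by its frequency in the tag-only sample. The factors were GST-fused human transcription factors from yeast, captured on glutathione beads, DNA-barcoded and pooled with that sample. Pools were incubated with 200 nmole of a random double-stranded 16-mer DNA library in Tris/NaCl/DTT/glycerol buffer at room temperature for 30 min, then washed, crosslinked with 0.1% formaldehyde, proximity-ligated with BsaI/T4 ligase (1 h, 37 °C), PCR-amplified and sequenced on an Illumina NextSeq500.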

[2] = target: ETV5 (Homo sapiens, UniProt P41161 1-510); conditions: protein: recombinant; tags: N-terminal GST; dsDNA, one strand shown
Chain of ETV5 (P41161 whole entry): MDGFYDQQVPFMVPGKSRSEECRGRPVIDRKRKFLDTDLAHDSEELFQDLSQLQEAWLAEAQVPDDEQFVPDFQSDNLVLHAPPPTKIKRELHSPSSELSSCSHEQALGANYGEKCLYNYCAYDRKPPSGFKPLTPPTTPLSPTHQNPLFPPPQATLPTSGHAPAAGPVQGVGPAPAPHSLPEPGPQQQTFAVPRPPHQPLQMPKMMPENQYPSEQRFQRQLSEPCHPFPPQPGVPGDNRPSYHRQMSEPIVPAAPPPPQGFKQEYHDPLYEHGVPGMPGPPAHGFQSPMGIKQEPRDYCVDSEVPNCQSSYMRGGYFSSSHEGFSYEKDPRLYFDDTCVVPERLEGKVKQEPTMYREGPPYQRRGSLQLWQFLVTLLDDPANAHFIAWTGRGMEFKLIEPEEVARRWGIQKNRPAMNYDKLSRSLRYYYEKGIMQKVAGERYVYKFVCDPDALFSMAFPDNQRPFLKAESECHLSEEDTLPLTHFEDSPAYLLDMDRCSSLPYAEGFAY
Summary of the method: as §1

[3] = target: HSF1 (Homo sapiens, UniProt Q00613 1-529); conditions: protein: recombinant; tags: N-terminal GST; chain copies: 3; dsDNA, one strand shown
Chain of HSF1 (Q00613 whole entry): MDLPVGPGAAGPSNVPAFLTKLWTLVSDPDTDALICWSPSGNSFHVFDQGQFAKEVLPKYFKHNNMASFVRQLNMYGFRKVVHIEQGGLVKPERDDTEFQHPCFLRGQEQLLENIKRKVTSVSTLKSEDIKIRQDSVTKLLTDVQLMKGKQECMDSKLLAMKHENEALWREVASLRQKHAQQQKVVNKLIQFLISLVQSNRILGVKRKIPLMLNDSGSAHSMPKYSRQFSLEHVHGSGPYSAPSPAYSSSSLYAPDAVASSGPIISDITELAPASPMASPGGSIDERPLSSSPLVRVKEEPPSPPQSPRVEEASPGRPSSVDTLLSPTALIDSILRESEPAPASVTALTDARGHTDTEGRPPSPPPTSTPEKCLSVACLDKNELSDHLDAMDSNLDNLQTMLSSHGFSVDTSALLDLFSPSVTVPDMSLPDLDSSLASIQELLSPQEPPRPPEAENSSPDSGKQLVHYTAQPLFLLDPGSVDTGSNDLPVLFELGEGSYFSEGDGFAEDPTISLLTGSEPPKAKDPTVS
Summary of the method: as §1

[4] = target: ELF4 (Homo sapiens, UniProt Q99607 1-663); conditions: protein: recombinant; tags: N-terminal GST; dsDNA, one strand shown
Chain of ELF4 (Q99607 whole entry): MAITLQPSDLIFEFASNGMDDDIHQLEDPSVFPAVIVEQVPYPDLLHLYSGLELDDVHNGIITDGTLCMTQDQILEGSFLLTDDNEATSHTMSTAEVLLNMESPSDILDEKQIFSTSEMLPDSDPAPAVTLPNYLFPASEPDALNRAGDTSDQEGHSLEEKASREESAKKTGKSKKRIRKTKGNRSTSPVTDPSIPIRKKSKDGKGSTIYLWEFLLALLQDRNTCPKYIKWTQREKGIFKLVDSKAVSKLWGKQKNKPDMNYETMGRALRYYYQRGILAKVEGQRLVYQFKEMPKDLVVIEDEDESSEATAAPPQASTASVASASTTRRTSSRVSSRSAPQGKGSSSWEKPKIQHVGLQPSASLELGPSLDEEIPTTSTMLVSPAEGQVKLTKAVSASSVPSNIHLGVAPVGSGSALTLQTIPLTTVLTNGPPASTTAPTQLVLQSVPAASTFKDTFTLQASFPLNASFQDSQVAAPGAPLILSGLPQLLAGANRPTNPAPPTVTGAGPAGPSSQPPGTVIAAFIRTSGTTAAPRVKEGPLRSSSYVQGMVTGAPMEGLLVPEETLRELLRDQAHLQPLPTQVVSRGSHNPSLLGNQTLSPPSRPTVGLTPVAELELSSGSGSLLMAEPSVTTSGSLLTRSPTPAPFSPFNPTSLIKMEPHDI
Summary of the method: as §1

[5] = target: T2, ELK4 (Homo sapiens, UniProt P28324-2 1-405); conditions: protein: recombinant; tags: N-terminal GST; dsDNA, one strand shown
T2 sequence: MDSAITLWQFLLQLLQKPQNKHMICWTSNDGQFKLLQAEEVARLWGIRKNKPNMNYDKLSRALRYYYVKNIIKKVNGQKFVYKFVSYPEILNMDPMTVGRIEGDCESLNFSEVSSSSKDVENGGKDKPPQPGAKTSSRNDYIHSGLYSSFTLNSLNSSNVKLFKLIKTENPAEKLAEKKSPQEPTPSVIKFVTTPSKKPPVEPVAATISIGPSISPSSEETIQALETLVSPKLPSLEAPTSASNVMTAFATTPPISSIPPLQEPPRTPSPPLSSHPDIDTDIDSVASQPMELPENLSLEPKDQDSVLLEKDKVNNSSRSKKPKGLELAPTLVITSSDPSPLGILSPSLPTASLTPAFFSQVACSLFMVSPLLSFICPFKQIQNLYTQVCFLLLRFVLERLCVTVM
Summary of the method: as §1

[6] = target: T3, ELF3 (Homo sapiens, UniProt P78545 1-371); conditions: protein: recombinant; tags: N-terminal GST; dsDNA, one strand shown
T3 sequence: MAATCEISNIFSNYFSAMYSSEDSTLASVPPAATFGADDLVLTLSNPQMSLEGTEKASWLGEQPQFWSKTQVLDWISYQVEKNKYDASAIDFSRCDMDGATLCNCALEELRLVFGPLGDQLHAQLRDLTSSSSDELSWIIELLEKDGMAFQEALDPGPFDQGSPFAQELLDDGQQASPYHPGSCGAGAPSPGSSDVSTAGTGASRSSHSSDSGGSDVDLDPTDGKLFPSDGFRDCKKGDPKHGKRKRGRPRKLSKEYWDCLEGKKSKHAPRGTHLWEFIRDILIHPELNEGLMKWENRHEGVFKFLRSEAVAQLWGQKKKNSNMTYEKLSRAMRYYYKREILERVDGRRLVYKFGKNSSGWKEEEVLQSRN
Summary of the method: as §1

[7] = target: CRX (Homo sapiens, UniProt O43186 1-299); conditions: protein: recombinant; tags: N-terminal GST; dsDNA, one strand shown
Chain of CRX (O43186 whole entry): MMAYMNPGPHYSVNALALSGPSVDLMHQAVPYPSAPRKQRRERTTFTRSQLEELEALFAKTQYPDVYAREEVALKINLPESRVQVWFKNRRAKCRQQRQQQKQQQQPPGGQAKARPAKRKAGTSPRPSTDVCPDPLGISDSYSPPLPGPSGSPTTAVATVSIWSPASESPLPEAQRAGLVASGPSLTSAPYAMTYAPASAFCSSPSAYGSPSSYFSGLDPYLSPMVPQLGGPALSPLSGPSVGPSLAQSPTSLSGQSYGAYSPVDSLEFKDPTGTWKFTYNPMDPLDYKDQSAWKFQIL
Summary of the method: as §1

[8] = target: T4, ERF (Homo sapiens, UniProt P50548 1-548); conditions: protein: recombinant; tags: N-terminal GST; dsDNA, one strand shown
T4 sequence: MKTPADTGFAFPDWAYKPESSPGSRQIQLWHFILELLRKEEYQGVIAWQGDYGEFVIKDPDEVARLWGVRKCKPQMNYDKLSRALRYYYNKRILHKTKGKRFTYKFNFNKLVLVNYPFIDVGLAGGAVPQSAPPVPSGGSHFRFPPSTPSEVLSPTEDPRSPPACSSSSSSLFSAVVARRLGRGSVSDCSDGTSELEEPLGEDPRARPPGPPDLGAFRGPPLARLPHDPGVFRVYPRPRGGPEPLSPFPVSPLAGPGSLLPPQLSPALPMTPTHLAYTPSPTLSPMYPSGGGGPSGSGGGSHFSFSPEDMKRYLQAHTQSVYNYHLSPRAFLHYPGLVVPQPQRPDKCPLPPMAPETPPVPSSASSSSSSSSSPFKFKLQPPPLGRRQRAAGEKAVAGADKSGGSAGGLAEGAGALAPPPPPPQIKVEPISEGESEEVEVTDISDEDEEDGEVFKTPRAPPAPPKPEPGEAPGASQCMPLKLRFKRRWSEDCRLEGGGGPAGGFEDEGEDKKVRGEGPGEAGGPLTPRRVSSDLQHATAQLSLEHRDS
Summary of the method: as §1

[9] = target: T5, ETV3L (Homo sapiens, UniProt Q6ZN32 1-361); conditions: protein: recombinant; tags: N-terminal GST; dsDNA, one strand shown
T5 sequence: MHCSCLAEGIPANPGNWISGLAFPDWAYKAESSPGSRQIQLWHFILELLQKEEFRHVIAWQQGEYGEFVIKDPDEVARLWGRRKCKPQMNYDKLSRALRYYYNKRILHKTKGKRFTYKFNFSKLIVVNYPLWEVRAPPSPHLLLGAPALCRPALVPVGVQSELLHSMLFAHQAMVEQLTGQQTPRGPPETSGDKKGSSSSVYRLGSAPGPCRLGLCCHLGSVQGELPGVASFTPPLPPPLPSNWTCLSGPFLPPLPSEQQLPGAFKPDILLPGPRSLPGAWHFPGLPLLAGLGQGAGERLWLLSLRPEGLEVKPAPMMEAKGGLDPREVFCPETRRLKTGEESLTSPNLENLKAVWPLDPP
Summary of the method: as §1

[10] = target: T6, ETS2 (Homo sapiens, UniProt P15036 1-469); conditions: protein: recombinant; tags: N-terminal GST; dsDNA, one strand shown
T6 sequence: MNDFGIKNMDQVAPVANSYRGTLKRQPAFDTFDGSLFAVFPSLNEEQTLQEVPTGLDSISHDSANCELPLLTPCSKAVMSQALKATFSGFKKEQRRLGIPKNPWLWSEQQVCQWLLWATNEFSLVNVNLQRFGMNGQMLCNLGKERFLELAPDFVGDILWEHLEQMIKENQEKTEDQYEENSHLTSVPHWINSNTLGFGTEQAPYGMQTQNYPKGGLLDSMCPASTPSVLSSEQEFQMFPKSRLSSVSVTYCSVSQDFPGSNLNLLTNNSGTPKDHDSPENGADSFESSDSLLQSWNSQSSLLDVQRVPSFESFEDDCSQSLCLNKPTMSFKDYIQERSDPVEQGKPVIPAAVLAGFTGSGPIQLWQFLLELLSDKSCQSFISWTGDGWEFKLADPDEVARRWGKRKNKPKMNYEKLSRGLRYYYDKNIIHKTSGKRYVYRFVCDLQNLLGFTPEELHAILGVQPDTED
Summary of the method: as §1

[11] = target: T7, SPDEF (Homo sapiens, UniProt O95238 1-335); conditions: protein: recombinant; tags: N-terminal GST; dsDNA, one strand shown
T7 sequence: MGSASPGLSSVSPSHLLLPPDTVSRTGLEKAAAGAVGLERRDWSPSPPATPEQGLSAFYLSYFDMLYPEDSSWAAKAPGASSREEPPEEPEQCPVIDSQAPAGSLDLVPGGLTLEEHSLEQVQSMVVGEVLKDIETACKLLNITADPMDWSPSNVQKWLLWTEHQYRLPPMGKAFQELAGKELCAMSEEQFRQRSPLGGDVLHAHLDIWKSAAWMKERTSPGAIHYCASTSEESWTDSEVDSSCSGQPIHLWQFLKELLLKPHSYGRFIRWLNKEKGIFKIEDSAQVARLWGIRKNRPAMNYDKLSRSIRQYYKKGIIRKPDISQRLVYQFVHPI
Summary of the method: as §1

[12] = target: T8, ETV7 (Homo sapiens, UniProt Q9Y603 1-341); conditions: protein: recombinant; tags: N-terminal GST; dsDNA, one strand shown
T8 sequence: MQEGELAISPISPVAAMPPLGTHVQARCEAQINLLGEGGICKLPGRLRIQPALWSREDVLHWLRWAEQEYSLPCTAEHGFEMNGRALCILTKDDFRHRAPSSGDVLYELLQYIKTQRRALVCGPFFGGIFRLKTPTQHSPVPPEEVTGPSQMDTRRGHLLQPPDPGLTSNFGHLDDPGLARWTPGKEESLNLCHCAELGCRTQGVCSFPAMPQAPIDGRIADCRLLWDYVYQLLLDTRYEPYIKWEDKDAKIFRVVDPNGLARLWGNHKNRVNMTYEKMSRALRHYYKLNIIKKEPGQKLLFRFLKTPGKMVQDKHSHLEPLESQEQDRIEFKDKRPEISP
Summary of the method: as §1

[13] = target: T9, ELF5 (Homo sapiens, UniProt Q9UKW6-2 1-255); conditions: protein: recombinant; tags: N-terminal GST; dsDNA, one strand shown
T9 sequence: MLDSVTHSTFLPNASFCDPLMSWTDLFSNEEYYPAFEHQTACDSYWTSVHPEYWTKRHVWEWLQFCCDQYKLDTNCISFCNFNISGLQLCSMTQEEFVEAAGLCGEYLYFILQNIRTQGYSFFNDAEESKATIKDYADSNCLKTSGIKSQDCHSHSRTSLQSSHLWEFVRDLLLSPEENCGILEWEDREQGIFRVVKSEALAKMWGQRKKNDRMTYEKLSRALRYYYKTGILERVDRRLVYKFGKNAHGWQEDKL
Summary of the method: as §1

[14] = target: T10, ETV3 (Homo sapiens, UniProt P41162-2 1-143); conditions: protein: recombinant; tags: N-terminal GST; dsDNA, one strand shown
T10 sequence: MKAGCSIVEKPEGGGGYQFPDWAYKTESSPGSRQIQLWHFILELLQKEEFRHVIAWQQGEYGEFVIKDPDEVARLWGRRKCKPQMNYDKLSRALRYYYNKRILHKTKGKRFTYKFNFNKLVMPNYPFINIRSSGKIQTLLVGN
Summary of the method: as §1

[15] = target: ETV6 (Homo sapiens, UniProt P41212 1-452); conditions: protein: recombinant; tags: N-terminal GST; dsDNA, one strand shown
Chain of ETV6 (P41212 whole entry): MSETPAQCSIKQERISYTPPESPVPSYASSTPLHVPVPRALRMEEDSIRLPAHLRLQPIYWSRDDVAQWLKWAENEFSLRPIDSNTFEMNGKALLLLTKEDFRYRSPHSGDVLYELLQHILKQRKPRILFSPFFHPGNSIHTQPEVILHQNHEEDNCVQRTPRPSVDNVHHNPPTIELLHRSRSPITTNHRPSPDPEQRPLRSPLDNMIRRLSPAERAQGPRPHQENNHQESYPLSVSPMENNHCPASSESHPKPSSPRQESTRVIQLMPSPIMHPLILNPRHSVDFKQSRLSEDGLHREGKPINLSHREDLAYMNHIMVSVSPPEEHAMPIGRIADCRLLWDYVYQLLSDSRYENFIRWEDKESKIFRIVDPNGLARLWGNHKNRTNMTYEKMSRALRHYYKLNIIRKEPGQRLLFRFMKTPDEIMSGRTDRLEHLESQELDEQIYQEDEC
Summary of the method: as §1

CCAAAT
binding signal [1]: 1.08 fold enrichment (6-mer frequency, TF over GST control)
binding signal [2]: 1.06 fold enrichment (6-mer frequency, TF over GST control)
binding signal [3]: 1.02 fold enrichment (6-mer frequency, TF over GST control)
binding signal [4]: 1.17 fold enrichment (6-mer frequency, TF over GST control)
binding signal [5]: 1.04 fold enrichment (6-mer frequency, TF over GST control)
binding signal [6]: 1.11 fold enrichment (6-mer frequency, TF over GST control)
binding signal [7]: 1.18 fold enrichment (6-mer frequency, TF over GST control)
binding signal [8]: 1.11 fold enrichment (6-mer frequency, TF over GST control)
binding signal [9]: 1.02 fold enrichment (6-mer frequency, TF over GST control)
binding signal [10]: 1.08 fold enrichment (6-mer frequency, TF over GST control)
binding signal [11]: 1.05 fold enrichment (6-mer frequency, TF over GST control)
binding signal [12]: 1.06 fold enrichment (6-mer frequency, TF over GST control)
binding signal [13]: 1.01 fold enrichment (6-mer frequency, TF over GST control)
binding signal [14]: 1.03 fold enrichment (6-mer frequency, TF over GST control)
binding signal [15]: 1.06 fold enrichment (6-mer frequency, TF over GST control)
